Measured values taken from PubChem BioAssay (EPA / NIEHS).
“And” between values parts separate entries of the source, which are not always exact repeats. Equal values may be shown once. Inconclusive results are not listed. The source made the active and inactive calls. How the source made its calls: active means hit-call score of the fitted dose curve at least 0.9, where 1 is the maximum; inconclusive means response in the unintended direction; inactive means score below 0.9.

target: Glucocorticoid receptor (Homo sapiens) (UniProt P04150); assay: NVS_NR_hGR: NovaScreen (NVS) Nuclear Receptor Binding Assay for human Glucocorticoid Receptor (GR) (AID 2283363)
Sequence (P04150 whole entry, looked up): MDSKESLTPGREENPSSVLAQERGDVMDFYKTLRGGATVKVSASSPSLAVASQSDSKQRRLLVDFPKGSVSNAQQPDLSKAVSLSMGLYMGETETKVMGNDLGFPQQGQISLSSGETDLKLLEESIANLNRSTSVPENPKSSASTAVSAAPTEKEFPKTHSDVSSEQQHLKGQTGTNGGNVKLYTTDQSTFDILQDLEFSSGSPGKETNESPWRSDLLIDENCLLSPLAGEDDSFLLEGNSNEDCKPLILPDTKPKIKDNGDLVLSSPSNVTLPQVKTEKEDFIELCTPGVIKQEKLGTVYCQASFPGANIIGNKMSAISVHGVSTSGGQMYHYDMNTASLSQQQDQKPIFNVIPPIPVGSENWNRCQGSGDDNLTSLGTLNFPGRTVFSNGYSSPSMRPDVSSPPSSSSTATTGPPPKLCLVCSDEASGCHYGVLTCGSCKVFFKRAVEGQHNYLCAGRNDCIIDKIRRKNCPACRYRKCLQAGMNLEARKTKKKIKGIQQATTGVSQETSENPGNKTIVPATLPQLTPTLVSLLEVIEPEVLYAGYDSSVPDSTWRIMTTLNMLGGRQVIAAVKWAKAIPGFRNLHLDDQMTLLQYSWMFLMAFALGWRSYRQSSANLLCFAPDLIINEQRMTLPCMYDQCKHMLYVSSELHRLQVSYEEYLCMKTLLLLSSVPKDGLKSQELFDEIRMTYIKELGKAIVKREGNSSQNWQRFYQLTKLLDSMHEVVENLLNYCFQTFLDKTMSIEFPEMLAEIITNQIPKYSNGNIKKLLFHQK
In short: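 Cell-free radioligand binding with extracted receptor protein, read by filter-based scintillation counting 16 hours after dosing. Loss of specific signal versus DMSO baseline was scored. Primary screen ran in duplicate at 25 uM; actives were followed up in concentration series.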

outcome, inactive:
CCCCC(CC)COP(=O)(OCC(CC)CCCC)OCC(CC)CCCC (centres undefined)
Cc1cc(Cc2ccc(N)c(C)c2)ccc1N
S=c1[nH]c2ccccc2s1
CCCCOC(=O)CCCCC(=O)OCCCC
CCCCc1nc2cccnc2n1Cc1ccc(-c2ccccc2-c2nnn[nH]2)cc1

AC50, active:
CCCCCCCCCCCCCCOS(=O)(=O)O 2.14 µM
O=Cc1ccccc1C=O 6.78 µM

target: Nuclear receptor subfamily 1 group I member 2 (Homo sapiens) (UniProt O75469); assay: NVS_NR_hPXR: NovaScreen (NVS) Nuclear Receptor Binding Assay for human Pregnane X Receptor (PXR) (AID 2283365);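 further: a drop in FRET signal versus DMSO baseline means the compound binds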
Sequence (O75469 whole entry, looked up): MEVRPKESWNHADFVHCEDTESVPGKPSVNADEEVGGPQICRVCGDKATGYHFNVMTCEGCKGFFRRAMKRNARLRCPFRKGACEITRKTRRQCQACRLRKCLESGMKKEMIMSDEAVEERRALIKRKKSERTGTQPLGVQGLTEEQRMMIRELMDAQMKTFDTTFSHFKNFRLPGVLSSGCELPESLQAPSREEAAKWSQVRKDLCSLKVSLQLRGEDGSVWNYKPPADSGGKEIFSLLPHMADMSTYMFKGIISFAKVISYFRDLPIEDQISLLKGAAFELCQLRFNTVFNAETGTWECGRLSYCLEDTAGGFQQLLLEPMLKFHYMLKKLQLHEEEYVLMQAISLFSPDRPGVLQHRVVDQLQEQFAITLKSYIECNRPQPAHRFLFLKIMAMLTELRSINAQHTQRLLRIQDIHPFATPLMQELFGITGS
In short: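 Cell-free binding assay with extracted human PXR protein, read by TR-FRET 2 h after dosing; loss of signal relative to DMSO baseline indicates binding. Primary screen at 25 uM in duplicate, actives retested in concentration series.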

outcome, inactive:
CN(C)C(=O)NC1(c2ccccc2)CCN(CC[C@@]2(c3ccc(F)c(F)c3)CN(C(=O)c3ccccc3)CCO2)CC1
COc1ccc(C(=O)Nc2nc3ccccc3c(NCc3ccccc3)c2C#N)cc1
O=C1NC(=O)C(c2ccccc2)(c2ccccc2)N1
O=C1c2c(O)cccc2Cc2cccc(O)c21
CC(=O)O[C@]1(C(C)=O)CC[C@H]2[C@@H]3C=C(Cl)C4=CC(=O)[C@@H]5C[C@@H]5[C@]4(C)[C@H]3CC[C@@]21C
CC(C)(C)c1ccccc1
CC(=O)CC(c1ccccc1)c1c(O)c2ccccc2oc1=O (centres undefined)
CC(=O)[C@@]1(O)CC[C@H]2[C@@H]3CCC4=CC(=O)CC[C@]4(C)[C@H]3CC[C@@]21C
CSc1ccc(Oc2ccc(S(N)(=O)=O)cc2CN(C)C)cc1C

AC50, active:
CC(C)OC(=O)C(C)(C)Oc1ccc(C(=O)c2ccc(Cl)cc2)cc1 41.2 µM
COc1ccc(OC(F)(F)F)cc1CN[C@H]1CCCN[C@H]1c1ccccc1 7.41 µM
CCN(CC)CCOc1ccc(C(=C(Cl)c2ccccc2)c2ccccc2)cc1 3.15 µM and 3.46 µM and 3.72 µM
CCCCCCCCCCCCCCOS(=O)(=O)O 7.25 µM

target: rat Androgen Receptor (AR), Ar (gene 24208) (UniProt P15207); assay: NVS_NR_rAR: NovaScreen (NVS) Nuclear Receptor Binding Assay for rat Androgen Receptor (AR) (AID 2283366)
Sequence (P15207 whole entry, looked up): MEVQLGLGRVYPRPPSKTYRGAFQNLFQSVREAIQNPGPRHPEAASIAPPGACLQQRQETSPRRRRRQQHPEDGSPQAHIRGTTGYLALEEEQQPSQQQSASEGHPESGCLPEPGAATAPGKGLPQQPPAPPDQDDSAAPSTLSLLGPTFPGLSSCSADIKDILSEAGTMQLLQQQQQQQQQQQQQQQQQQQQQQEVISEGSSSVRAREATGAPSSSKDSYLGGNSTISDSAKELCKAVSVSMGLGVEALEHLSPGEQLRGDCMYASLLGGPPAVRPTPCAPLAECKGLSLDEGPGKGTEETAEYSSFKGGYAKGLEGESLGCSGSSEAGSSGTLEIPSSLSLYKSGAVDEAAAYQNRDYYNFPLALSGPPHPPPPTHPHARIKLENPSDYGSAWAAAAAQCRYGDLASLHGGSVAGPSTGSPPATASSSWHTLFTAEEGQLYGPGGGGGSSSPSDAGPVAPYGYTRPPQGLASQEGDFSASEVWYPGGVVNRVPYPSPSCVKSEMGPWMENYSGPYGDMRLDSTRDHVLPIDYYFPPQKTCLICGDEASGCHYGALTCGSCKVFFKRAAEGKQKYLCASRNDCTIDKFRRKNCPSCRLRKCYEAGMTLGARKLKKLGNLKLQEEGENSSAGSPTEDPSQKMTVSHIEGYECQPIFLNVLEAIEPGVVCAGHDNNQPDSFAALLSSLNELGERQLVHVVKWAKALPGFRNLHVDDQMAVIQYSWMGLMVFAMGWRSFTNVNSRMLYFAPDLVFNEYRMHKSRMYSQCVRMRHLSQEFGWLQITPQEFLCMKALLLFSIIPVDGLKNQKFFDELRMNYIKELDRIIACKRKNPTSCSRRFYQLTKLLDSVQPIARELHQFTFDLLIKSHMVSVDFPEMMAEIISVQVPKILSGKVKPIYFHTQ
In short: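 Cell-free radioligand binding on extracts of prostate from testosterone-pretreated rats, read by filter-based scintillation counting 18 h after dosing. Loss of bound signal fitted positively versus DMSO; primary screen in duplicate at 25 uM, actives followed up in concentration series.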

AC50, active:
CCN(CC)CCOc1ccc(C(=C(Cl)c2ccccc2)c2ccccc2)cc1 2.68 µM [middle of 4 runs]
O=C1OC(c2ccc(O)cc2)(c2ccc(O)cc2)c2ccccc21 6.69 µM

outcome, inactive:
Cc1ccc(-c2cc(C(F)(F)F)nn2-c2ccc(S(N)(=O)=O)cc2)cc1
Cc1c(C)c2c(c(C)c1O)CCC(C)(COc1ccc(CC3SC(=O)NC3=O)cc1)O2 (centres undefined)

target: guinea pig Sigma Receptor, Non-selective Binding, SIGMAR1 (gene 100135589) (UniProt Q60492); assay: NVS_OR_gSIGMA_NonSelective: NovaScreen (NVS) Nuclear Receptor Binding Assay for guinea pig Sigma Receptor, Non-selective Binding (AID 2283367)
Sequence (Q60492 whole entry, looked up): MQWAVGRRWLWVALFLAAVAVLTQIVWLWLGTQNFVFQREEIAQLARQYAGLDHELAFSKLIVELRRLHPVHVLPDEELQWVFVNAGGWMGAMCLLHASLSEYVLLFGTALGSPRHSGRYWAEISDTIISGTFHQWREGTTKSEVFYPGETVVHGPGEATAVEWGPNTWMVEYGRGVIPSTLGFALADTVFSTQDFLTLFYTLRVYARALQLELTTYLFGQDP
In short: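 Guinea pig brain membranes, cell-free radioligand binding; read 1 h after dosing by filter-based scintillation counting. Loss of signal vs DMSO baseline taken as displacement. Primary screen single concentration 25 uM in duplicate; actives retested in concentration series.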

AC50, active:
CCc1nc(N)nc(N)c1-c1ccc(Cl)cc1 2.45 µM
COc1ccc(OC(F)(F)F)cc1CN[C@H]1CCCN[C@H]1c1ccccc1 15.8 µM
CCN(CC)CCOc1ccc(C(=C(Cl)c2ccccc2)c2ccccc2)cc1 2.13 µM
CCCCCCCCCC[N+](C)(C)[O-] 3.09 µM
Cc1c(C)c2c(c(C)c1O)CCC(C)(COc1ccc(CC3SC(=O)NC3=O)cc1)O2 (centres undefined) 35 µM
CSc1ccc(Oc2ccc(S(N)(=O)=O)cc2CN(C)C)cc1C 12.8 µM

test system: guinea pig Dopamine Transporter (DAT), gene 100714898; assay: NVS_TR_gDAT: NovaScreen (NVS) Transporter Assay for guinea pig Dopamine Transporter (DAT) (AID 2283369);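 further: active compounds lower bound radioligand signal relative to DMSO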
In short: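 Guinea pig striatal membranes; radioligand displacement measured by filter-based scintillation counting 2 h after dosing. Initial duplicate screen at 25 uM, then concentration-response up to 50 uM for hits; loss of signal versus DMSO baseline.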

AC50, active:
CCc1nc(N)nc(N)c1-c1ccc(Cl)cc1 1.18 µM
COc1ccc(OC(F)(F)F)cc1CN[C@H]1CCCN[C@H]1c1ccccc1 11.9 µM
CCN(CC)CCOc1ccc(C(=C(Cl)c2ccccc2)c2ccccc2)cc1 3.83 µM
CSc1ccc(Oc2ccc(S(N)(=O)=O)cc2CN(C)C)cc1C 7.61 µM

outcome, inactive:
CCCCC(CC)COP(=O)(OCC(CC)CCCC)OCC(CC)CCCC (centres undefined)

target: Peroxisome proliferator-activated receptor gamma (Homo sapiens) (UniProt P37231); assay: NVS_NR_hPPARg: NovaScreen (NVS) Nuclear Receptor Binding Assay for human Peroxisome Proliferator-activated Receptor gamma (PPARg) (AID 2283370)
Sequence (P37231 whole entry, looked up): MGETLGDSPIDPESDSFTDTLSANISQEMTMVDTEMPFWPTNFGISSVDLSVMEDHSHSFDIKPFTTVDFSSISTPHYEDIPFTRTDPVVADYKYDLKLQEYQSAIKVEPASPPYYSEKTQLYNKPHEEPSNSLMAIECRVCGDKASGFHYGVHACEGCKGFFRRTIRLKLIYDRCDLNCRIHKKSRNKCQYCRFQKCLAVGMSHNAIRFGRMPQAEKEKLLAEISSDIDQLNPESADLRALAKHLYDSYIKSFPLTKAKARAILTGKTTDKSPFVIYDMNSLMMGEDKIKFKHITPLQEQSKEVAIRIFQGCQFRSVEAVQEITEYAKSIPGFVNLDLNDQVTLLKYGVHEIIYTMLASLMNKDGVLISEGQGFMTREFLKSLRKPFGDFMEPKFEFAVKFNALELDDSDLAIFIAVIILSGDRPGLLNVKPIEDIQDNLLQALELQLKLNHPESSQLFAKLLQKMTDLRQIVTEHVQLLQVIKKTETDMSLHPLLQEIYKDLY
In short: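 Cell-free binding to extracted PPARg protein, read by fluorescence polarization 2 h after dosing; loss of signal relative to DMSO baseline marks displacement. Primary screen in duplicate at 25 uM, actives retested in concentration series.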

outcome, inactive:
CN(C)C(=O)NC1(c2ccccc2)CCN(CC[C@@]2(c3ccc(F)c(F)c3)CN(C(=O)c3ccccc3)CCO2)CC1
CCc1nc(N)nc(N)c1-c1ccc(Cl)cc1
CCCCC(CC)COP(=O)(OCC(CC)CCCC)OCC(CC)CCCC (centres undefined)
S=c1[nH]c2ccccc2s1

AC50, active:
CCCCCCCCCCCCCCOS(=O)(=O)O 1.78 µM
CCCCc1nc2cccnc2n1Cc1ccc(-c2ccccc2-c2nnn[nH]2)cc1 4.96 µM

test system: rat Norepinephrine Transporter (NET), gene 83511; assay: NVS_TR_rNET: NovaScreen (NVS) Transporter Assay for rat Norepinephrine Transporter (NET) (AID 2283373)
Experimental: NVS_TR_rNET is a biochemical, single-readout assay that uses extracted gene-proteins from Rat forebrain membranes in a tissue-based cell-free assay. Measurements were taken 1 hour after chemical dosing in a 48-well plate.NVS_TR_rNET is one of one assay component(s) measured or calculated from the NVS_TR_rNET assay. It is designed to make measurements of radioligand binding, a form of binding reporter, as detected with scintillation counting signals by Filter-based radiodetection technology.Data from the assay component NVS_TR_rNET was analyzed into 1 assay endpoint. This assay endpoint, NVS_TR_rNET, was analyzed in the positive analysis fitting direction relative to DMSO as the negative control and baseline of activity. Using a type of binding reporter, loss-of-signal activity can be used to understand changes in the binding as they relate to the gene Slc6a2. Furthermore, this assay endpoint can be referred to as a primary readout, because the performed assay has only produced 1 assay endpoint. To generalize the intended target to other relatable targets, this assay endpoint is annotated to the transporter intended target family, where the subfamily is neurotransmitter transporter.
Binding assays used specific radioligands (tritiated, iodinated) with non-radioactive competitive displacement ligands in agonist or antagonist protocols (as indicated) and various reference compounds and inhibitors to titrate specific binding to receptors and transporters. Most enzyme assays (CYPs, kinases, phosphatases, proteases, HDACs) used recombinant protein and specific substrates (fluorescence mostly, some colorimetric and radioactive) and inhibitors, followed by a biochemical separation of substrate and product. All assays for the biochemical HTS were initially run in duplicate at a single concentration (10 uM for CYP450 assays and […] uM for all others). […] Each assay was run with positive and negative controls, and concurrent controls on every plate. The follow-up (secondary) screen tested active chemical-pairs in concentration series, as well as a few additional assays not tested in the primary screen, some selected negative inactives, and several cases re-run in the concentration series for confirmatory purposes.

AC50, active:
CCc1nc(N)nc(N)c1-c1ccc(Cl)cc1 6.82 µM
COc1ccc(OC(F)(F)F)cc1CN[C@H]1CCCN[C@H]1c1ccccc1 8.18 µM
CCN(CC)CCOc1ccc(C(=C(Cl)c2ccccc2)c2ccccc2)cc1 10.2 µM
CSc1ccc(Oc2ccc(S(N)(=O)=O)cc2CN(C)C)cc1C 25 µM

outcome, inactive:
Cc1cc(Cc2ccc(N)c(C)c2)ccc1N

target: human Dopamine Transporter (DAT), SLC6A3 (gene 6531) (UniProt Q01959); assay: NVS_TR_hDAT: NovaScreen (NVS) Transporter Assay for human Dopamine Transporter (DAT) (AID 2283374);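 further: activity means loss of bound radioligand signal relative to DMSO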
Sequence (Q01959 whole entry, looked up): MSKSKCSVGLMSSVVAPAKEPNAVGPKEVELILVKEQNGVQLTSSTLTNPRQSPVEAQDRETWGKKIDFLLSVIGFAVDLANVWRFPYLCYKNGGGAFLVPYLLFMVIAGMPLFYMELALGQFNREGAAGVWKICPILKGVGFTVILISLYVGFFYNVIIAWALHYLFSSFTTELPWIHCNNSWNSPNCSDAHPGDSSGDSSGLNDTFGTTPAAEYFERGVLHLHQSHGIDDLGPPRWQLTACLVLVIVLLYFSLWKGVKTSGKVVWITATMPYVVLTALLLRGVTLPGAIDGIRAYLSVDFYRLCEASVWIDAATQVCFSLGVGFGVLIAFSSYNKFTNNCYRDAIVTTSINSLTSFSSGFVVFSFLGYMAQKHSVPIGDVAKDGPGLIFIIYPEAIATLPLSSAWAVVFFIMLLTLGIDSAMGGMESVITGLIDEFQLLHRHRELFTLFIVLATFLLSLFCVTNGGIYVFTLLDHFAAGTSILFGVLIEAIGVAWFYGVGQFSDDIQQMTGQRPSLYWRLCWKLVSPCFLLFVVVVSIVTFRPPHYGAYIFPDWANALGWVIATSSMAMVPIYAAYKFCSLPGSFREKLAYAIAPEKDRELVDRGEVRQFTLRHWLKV
In short: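 Cell-free radioligand binding to extracted human DAT protein, read 1 h after dosing by filter-based scintillation counting. Loss of specific binding scored against DMSO baseline; primary screen in duplicate at 25 uM, actives then run in concentration series.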

AC50, active:
CCc1nc(N)nc(N)c1-c1ccc(Cl)cc1 0.754 µM
O=C1NC(=O)C(c2ccccc2)(c2ccccc2)N1 5.81 µM
Cc1cc(Cc2ccc(N)c(C)c2)ccc1N 8.53 µM
CCCCCCCCCCCCCCOS(=O)(=O)O 41 µM
O=C1OC(c2ccc(O)cc2)(c2ccc(O)cc2)c2ccccc21 6.6 µM
CSc1ccc(Oc2ccc(S(N)(=O)=O)cc2CN(C)C)cc1C 4.52 µM

outcome, inactive:
CC(C)OC(=O)C(C)(C)Oc1ccc(C(=O)c2ccc(Cl)cc2)cc1
CCCCC(CC)COP(=O)(OCC(CC)CCCC)OCC(CC)CCCC (centres undefined)
